From PubChem BioAssay
RECQ1 helicase – inhibitors of human RECQ1 DNA helicase | RECQ1 DNA unwinding, red fluorescence kinetic read | Potency, µM (highest dose often 57.3 µM), without a hit: at the highest dose activity, negative = inhibition, hits mostly inhibitors | 240,000 tested, 0.54% active | P46063;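 further: potency means the concentration at half of the fitted maximal effect; plate controls were vehicle for no effect and no enzyme for full effect; nearly all actives have a fitted effect of over 30% in size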
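RECQ1T1 50 nM; forked duplex (20 bp + 30-nt ss tails) 200 nM, ATP 2 mM final; pH 8.0, 2 mM MgCl2, 2.5 ug/ml poly(dI-dC); 15 min compound preincubation; discontinuous kinetic read over 2 h at RT.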
BLM inh – inhibitors of human Bloom syndrome helicase BLM. P54132. recombinant BLM DNA unwinding, fluorescence dequenching. Potency, µM (top dose mostly 56.1 µM), for inactives: at the highest dose activity change, negative = inhibition, usual class: inhibitors. 350,000 tested, 0.2% active;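 further: potency means the concentration at half of the fitted maximal effect; plate controls were vehicle for no effect and no enzyme for full effect; nearly all actives have a fitted effect of over 35% in size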
WRN helicase inh – inhibitors of human WRN helicase; WRN helicase unwinding, fluorescent forked duplex, kinetic; Potency, µM (series often up to 114 µM), inactives show at the highest dose activity change, negative = inhibition, actives largely listed as inhibitors; 360,000 tested, 0.46% active; AID 651768; further: potency means the concentration at half of the fitted maximal effect; nearly all actives have a fitted effect of over 55% in size
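Enzyme (20 nM final) and test compound sit together 15 min at room temperature before substrate addition. Substrate is a single-forked duplex oligonucleotide (100 nM) labelled with fluorophore and quencher, with 2 mM ATP; helicase unwinding raises red fluorescence, read kinetically.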
FEN1 inh – inhibitors of human flap endonuclease 1. P39748. Recombinant FEN1 flap cleavage, fluorescence, 15 min. Potency, µM (series often up to 114 µM), inactives show at the top dose activity change, negative = inhibition, actives largely listed as inhibitors. 390,000 tested, 0.35% active; further: potency means the concentration at half of the fitted maximal effect; nearly all actives have a fitted effect of over 65% in size
Target sequence (P39748 whole entry, looked up): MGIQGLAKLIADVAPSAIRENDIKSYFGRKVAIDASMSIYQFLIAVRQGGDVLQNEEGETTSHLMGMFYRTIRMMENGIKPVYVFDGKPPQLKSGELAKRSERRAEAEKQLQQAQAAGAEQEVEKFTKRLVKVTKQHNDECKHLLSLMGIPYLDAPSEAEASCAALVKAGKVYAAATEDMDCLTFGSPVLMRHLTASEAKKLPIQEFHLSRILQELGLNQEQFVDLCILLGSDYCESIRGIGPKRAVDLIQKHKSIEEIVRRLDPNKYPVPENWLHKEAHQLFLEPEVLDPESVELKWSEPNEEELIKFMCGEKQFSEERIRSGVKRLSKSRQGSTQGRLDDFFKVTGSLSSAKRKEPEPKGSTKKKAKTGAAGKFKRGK
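Read-out was taken twice, immediately and after 15 min, following addition of 50 nM substrate to 10 nM FEN1 that had sat with test compound for 15 min at room temperature. Curves came from a four-parameter Hill model.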
PI5P4K alpha inh – blocks human PI5P4K alpha kinase activity; P48426; PI5P4Kalpha enzyme, ADP-Glo luminescence, 60 min; active compounds read low; max response, %; 330,000 tested, 1.2% active; AID 652105; active means max response of -50% or lower; inconclusive means between -30% and -50%; inactive means -30% or higher; further: value at the top dose of about 77 µM
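Human PI5P4Kalpha with substrate in 0.038 M HEPES pH 7.4, 0.28 mM EGTA, 0.1% CHAPS, 5% DMSO; reaction started with 5 microM ATP (final), 60 min at room temperature. ADP formed read by ADP-Glo luminescence.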
APEX1 inh – APE1 (human) endonuclease inhibition. P27695. recombinant APE1, TAMRA/BHQ-2 abasic DNA cleavage fluorescence. Potency, µM (top dose mostly 65.8 µM), for the others: top-dose activity change, negative = inhibition, actives largely listed as inhibitors. 350,000 tested, 0.35% active;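 further: potency means the concentration at half of the fitted maximal effect; plate controls were vehicle for no effect and reference inhibitor for full effect; nearly all actives have a fitted effect of over 55% in size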
Target sequence (P27695 whole entry, looked up): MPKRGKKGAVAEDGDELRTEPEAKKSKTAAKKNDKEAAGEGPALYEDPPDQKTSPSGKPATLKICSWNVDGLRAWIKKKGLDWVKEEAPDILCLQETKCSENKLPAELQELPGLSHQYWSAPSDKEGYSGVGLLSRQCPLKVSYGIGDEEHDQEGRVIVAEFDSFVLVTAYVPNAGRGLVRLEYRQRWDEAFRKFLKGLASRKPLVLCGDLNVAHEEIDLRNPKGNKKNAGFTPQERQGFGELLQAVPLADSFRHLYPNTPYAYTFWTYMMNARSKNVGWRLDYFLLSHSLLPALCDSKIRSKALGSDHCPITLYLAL
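APE1 at 0.75 nM preincubated 15 min at room temperature with compound. Reaction then started with 50 nM double-stranded THF-abasic substrate labelled with TAMRA/BHQ-2, and 525/598 nm fluorescence read kinetically. Activity taken as third-minus-first read difference, normalized to DMSO and NSC13755 controls.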
An asterisk follows results filed as active; i = inactive; ? = inconclusive; / = no result given; [ ] = remark or other dose. A selection: hits, their analogues and other compounds. The true share with any hit is near 1.5%. Unless noted, the call rests on the fitted dose curve; in most records, active means well fitted curve in the direction sought with a large enough effect; inconclusive means small, poorly fitted or top-dose-only effect, or another doubt; inactive means no such curve, though single readings can be large; an effect the other way counts as inactive or inconclusive. Unless noted, on the % scale 0 is the no-effect control and ±100 the full control effect.

SMILES	RECQ1 helicase	BLM inh	WRN helicase inh	FEN1 inh	PI5P4K alpha inh	APEX1 inh
Cc1ccsc1CNc1ncnc2ccc(-c3c(C)noc3C)cc12	-5.1%	-6.0%	/	?	/	?
N#CC1=C(N)Oc2n[nH]c(-c3cccs3)c2C1c1ccccc1C(=O)O (configuration not stated)	-3.2%	-6.0%	-4.1%	1.4%	-5.7	-7.4%
Nc1nc(SCC(=O)N2N=C3/C(=C/c4ccco4)CCCC3C2c2ccco2)n[nH]1 (configuration not stated)	i	-5.4%	-3.6%	-7.2%	-51.5*	-7.0%
COc1ccc(Nc2c3c(nc4ccc(NC(=O)c5cc(Cl)ccc5OC)cc24)CCCC3)cc1OC	/	-13.3%	/	-3.2%	/	/
CSCc1c(C(=O)OCC(=O)c2ccc[nH]2)oc2ccccc12	/	/	-8.3%[11.6 µM]	-1.2%	-76.0*	-6.6%
O=C1NNC(c2ccccc2)=N/C1=C\c1ccco1	-27.4%	-10.3%	-26.9%	-2.6%	-52.5*	1.5%
O=C1NC(=S)S/C1=C/c1ccc(OC(=O)c2ccco2)cc1	/	-13.7%	-11.6%	-1.3%	-61.9*	-4.8%
CCN(CC)CCNc1cc(C)nc2c1C(=O)C(=O)C=C2N1CCCCC1	-14.7%	-9.6%	-1.5%	-17.3%	0.4	-0.4%
CC12CCC=CC1C(c1cccc(Br)c1)N(Cc1ccccc1)C2=O (configuration not stated)	-3.9%	-3.5%	/	-25.4%	/	-9.0%
CCOC(=O)Nc1cc2c(c(N)n1)N=C(c1ccccc1)CN2	/	/	56.2µM*	?	-67.8*	/
CCC(=O)NC1CCc2cccc(OC)c2C1 (configuration not stated)	i	/	/	/	/	13.3%
Cc1ccc(C2C(C#N)=C(N)Oc3n[nH]c(-c4cccnc4)c32)o1 (configuration not stated)	-10.7%	-6.0%	1.9%	-0.2%	?	17.8%
Cc1ccsc1/C=N/N=C/c1sccc1C	/	-9.9%	0.9%	15.8%	-0.5	36.3%
Cc1cc(S(=O)(=O)Nc2ccc(-c3ccc(N4CCCCC4)nn3)cc2)c(C)cc1Cl	/	-8.5%	/	0.0%	/	/
CC1Cc2ccccc2N1C(=O)COC(=O)c1ccc([N+](=O)[O-])o1 (configuration not stated)	/	/	-17.9%	28.2µM*	-7.3	-39.7%
COC(=O)c1sc(-c2ccccc2)cc1NC(=O)Nc1ccc(F)cc1	/	-8.7%	/	89.1µM*	/	/
CCC1CCCCN1CCCNC(=O)c1cc2c(=O)n(CC)c3ccccc3c2s1 (configuration not stated)	/	38.8%	/	-3.0%	/	/
CCN(CC(=O)Nc1ccccc1C(F)(F)F)C(=O)c1cc2c(s1)CCCCC2	/	/	3.5%	-12.1%	-5.0	-6.4%
CC(=O)c1ccc(N2C(=O)C3C(C2=O)C(C(=O)c2ccc(Cl)cc2)N2CCCC32)cc1 (configuration not stated)	?	-5.5%	-24.0%	1.5%	-53.7*	-3.4%
O=C(Nc1cccc(NC(=O)c2ccccc2[N+](=O)[O-])n1)c1ccccc1[N+](=O)[O-]	-6.5%	-10.6%	?	8.9%	-55.3*	10.6%
CC(C)(C)n1ncc2c(=O)n(Cc3ccc(Cl)cc3F)cnc21	/	/	/	-16.1%	/	-2.7%
CCOC(=O)C1=C(O)c2ccccc2C(=O)/C1=C\c1ccc(CC)cc1	-4.2%	-13.9%	56.2µM*	?	/	-4.1%
COC(=O)c1c(-c2cccs2)csc1NC(=O)c1cc(OC)cc(OC)c1	/	-8.2%	/	-5.8%	/	/
C=CCn1c(COc2ccc(Cl)cc2)nnc1SCc1ccc(C#N)cc1	-3.7%	-0.9%	-0.1%	-9.3%	-79.9*	-0.8%
COc1c(OC(C)=O)ccc(/C=N\NC(=O)c2ccc(Br)cc2)c1[N+](=O)[O-]	12.8%	-0.4%	-28.5%	?	-68.6*	2.6%
SMILES	RECQ1 helicase	BLM inh	WRN helicase inh	FEN1 inh	PI5P4K alpha inh	APEX1 inh
O=C(/C=C/c1ccccc1)/C=C/c1ccccc1	14.1µM*	-12.9%	?	?	-1.2	10.3%
CCOC(=O)c1cccc(NC(=O)COc2ccc([N+](=O)[O-])cc2)c1	-5.2%	-5.8%	-21.9%	-17.5%	/	0.8%
COc1ccccc1CNC(=O)C1CCN(S(=O)(=O)c2c(C)noc2/C=C/c2c(C)cc(C)cc2C)CC1	/	-3.7%	/	-5.5%	/	/
CSc1ccc(NC(=O)CSc2nc3[nH]c(=O)cc(O)c3s2)cc1	/	/	?	?	-87.9*	8.3%
Cc1ccc(C)c(-n2sc3ccc(F)cc3c2=O)c1	/	/	1.6%	?	-84.7*	17.4%
Cc1ccc2c(c1)-c1nc(-c3ccc4c(c3)NC(=O)CO4)cc(-c3ccc(F)cc3)c1CO2	/	-1.1%	/	2.5%	/	/
CCOC(=O)C1=C(Cc2ccc(OC)cc2)C(=O)c2ccccc2C1=O	-5.9%	-14.3%	50.1µM*	?	/	?
Cc1occc1C(=O)NCc1cccc(CNC(=O)c2ccoc2C)c1	-18.1%	-17.3%	39.8µM*	?	-52.5*	?
CCOC(=O)c1c(C)[nH]c(C)c1S(=O)(=O)N1CCC(C(=O)Nc2ccccn2)CC1	/	-1.1%	/	-3.9%	/	/
